According to PubChem BioAssay AID2331 (The Scripps Research Institute Molecular Screening Center, 2010):
The list shows a part of the results. Unmarked numbers belong to inactive results. The source made the active and inactive calls. Cut-off read from the data, not from the text of the source: active = inhibition above about 9.5%; inactive = the rest.

Target: Serine/threonine-protein phosphatase 5 (Homo sapiens) (UniProt P53041)
Assay: inhibition of human PPP5C phosphatase activity – biochemical, fluorescence, confirmation (AID 2331)
Conditions: Purified PP5, fluorogenic phosphatase substrate, at 6.7 µM, active compounds read high

Serine/threonine-protein phosphatase 5 (Homo sapiens), sequence (P53041 whole entry, looked up): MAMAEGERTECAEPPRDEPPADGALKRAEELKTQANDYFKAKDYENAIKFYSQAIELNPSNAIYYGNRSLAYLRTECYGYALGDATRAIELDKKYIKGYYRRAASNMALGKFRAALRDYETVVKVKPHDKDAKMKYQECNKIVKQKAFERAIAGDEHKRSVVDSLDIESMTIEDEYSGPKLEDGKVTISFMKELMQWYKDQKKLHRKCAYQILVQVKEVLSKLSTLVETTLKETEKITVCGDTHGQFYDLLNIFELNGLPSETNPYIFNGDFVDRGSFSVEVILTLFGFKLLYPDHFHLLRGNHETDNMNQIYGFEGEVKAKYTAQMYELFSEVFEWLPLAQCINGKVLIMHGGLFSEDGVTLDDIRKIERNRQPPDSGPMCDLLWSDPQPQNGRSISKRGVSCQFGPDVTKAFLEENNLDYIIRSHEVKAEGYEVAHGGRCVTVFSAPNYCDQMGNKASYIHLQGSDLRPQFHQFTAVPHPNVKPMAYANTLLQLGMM

Compared with Cc1nnc(SCc2nc3ccccc3nc2C)s1, CN(C)c1nc(N)nc(CSc2nnnn2-c2cccc3ccccc23)n1 is higher in inhibition: -2.92% for the first, -0.03% for the second.

Compared with COc1ccc(OC)c(C(=O)c2ccc(C(=O)O)cc2)c1, COc1cc(C(F)(F)F)c(C(=O)N(C)c2ccc(Cl)cc2)cn1 is higher in inhibition: -7.99% for the first, -0.02% for the second.

Compared with Cc1nc(NC(CC(C)C)C(=O)O)c2nc(C)oc2n1 (stereo not given), Cc1sc(NC(=O)C2C3CCC(O3)C2C(=O)O)c(C(=O)OC(C)C)c1-c1ccc(Cl)cc1 (stereo not given) is higher in inhibition: -2.93% for the first, 3.03% for the second.

Going from CN(c1ccccc1)S(=O)(=O)c1ccc(NC(=O)COc2ccccc2)cc1 to O=c1ccc2c(-c3ccccc3S(=O)(=O)O)c3ccc(O)c(O)c3oc-2c1O, the inhibition rises from 1.21% to 3.55%.

Compared with O=[N+]([O-])c1cccc2ncccc12, COc1cc(/C=C2/SC(=S)N(Cc3ccccc3)C2=O)cc(OC)c1O is higher in inhibition: -1.87% for the first, 0.02% for the second.

Compared with CCOC(=O)Nc1ccc2c(c1)N(C(=O)CN1CCN3CCCC3C1)c1ccccc1CC2 (stereo not given), O=C(C1=C[C@H](c2ccc(C(F)(F)F)cc2)C[C@H](OCc2ccc(CO)cc2)O1)N1CCN(Cc2ccccc2)CC1 is higher in inhibition: -4.11% for the first, 3.97% for the second.

C[C@@]12C(=O)N(c3cccc(Br)c3)C(=O)N1[C@H](c1ccc(Cl)cc1)[C@@H]1C(=O)N(C3CCCCC3)C(=O)[C@@H]12 showed an inhibition of 7.67%.

With N#Cc1c(N2CCCCC2)nc(N)c2c(N)nc(SCC(=O)O)cc12 the inhibition was 36.8% (active).
For O=C(O)c1n[nH]nc1-c1ccccc1, the inhibition was 41.3% (active).
